Measured values published in PMC4336329 (PLoS ONE, 2015).
In all, about 310,000 compounds went through this assay and about 14,000 (4.5%) showed an effect of 50% or more. The effect is printed as a negative number. The list comes from a sample in which strong results are over-represented; it also holds similar structures and randomly drawn compounds.

biological target: human ether-à-go-go-related gene (hERG) potassium channel (human, UniProt Q12809); experiment: primary screen, population patch clamp on CHO cells stably expressing hERG; higher = less effect of the substance
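Note: peak tail current of the secondary pulse compared with the same well before compound.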

human ether-à-go-go-related gene (hERG) potassium channel, sequence (Q12809 whole entry, looked up): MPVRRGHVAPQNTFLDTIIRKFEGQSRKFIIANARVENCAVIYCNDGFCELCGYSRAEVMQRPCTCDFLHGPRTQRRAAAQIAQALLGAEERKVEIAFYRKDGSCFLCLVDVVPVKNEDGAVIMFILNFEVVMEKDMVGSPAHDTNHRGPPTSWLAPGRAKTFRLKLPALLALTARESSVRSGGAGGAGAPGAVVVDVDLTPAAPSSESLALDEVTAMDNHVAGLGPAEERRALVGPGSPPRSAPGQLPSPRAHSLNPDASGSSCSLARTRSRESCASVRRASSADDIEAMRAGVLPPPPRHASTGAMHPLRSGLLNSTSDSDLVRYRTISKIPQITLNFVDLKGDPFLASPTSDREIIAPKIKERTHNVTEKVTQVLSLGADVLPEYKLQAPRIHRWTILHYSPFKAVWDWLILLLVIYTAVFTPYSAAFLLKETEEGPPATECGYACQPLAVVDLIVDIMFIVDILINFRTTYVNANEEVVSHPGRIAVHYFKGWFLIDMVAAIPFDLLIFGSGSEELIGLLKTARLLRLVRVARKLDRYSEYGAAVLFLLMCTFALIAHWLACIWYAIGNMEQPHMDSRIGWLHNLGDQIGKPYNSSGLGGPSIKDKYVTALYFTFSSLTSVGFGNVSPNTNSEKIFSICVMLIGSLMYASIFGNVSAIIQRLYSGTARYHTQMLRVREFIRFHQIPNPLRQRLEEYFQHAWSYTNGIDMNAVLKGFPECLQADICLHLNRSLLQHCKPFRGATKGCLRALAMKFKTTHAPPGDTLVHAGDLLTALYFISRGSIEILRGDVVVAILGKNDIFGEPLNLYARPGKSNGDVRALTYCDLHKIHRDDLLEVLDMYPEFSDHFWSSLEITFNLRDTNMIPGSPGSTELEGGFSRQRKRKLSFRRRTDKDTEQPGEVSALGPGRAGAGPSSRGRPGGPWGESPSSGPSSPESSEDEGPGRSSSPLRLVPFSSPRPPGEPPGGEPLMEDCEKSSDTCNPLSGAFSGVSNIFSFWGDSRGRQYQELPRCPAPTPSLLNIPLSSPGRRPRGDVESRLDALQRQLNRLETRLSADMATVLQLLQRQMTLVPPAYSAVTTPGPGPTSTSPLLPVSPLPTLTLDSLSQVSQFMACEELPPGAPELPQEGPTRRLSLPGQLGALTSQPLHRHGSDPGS

SMILES	hERG current change (%, negative = inhibition) at 10uM [%]
Cc1ccc(Cn2c(SC3CCOC3=O)nc3ccccc3c2=O)cc1 (centres unmarked)	-42.9
Cc1cccc(NC(=O)CN2CCCCCC2)c1	7.69
CCOc1ccccc1NS(=O)(=O)c1cc2c3c(c1)C(C)C(=O)N3CCC2 (centres unmarked)	5.26
COc1ccc(-c2nc(CN3CCC(C(=O)NC4CCCC4)CC3)c(C)o2)cc1OC	-36.4
CCOC(=O)c1cnc(SCC(=O)Nc2ccccc2C(=O)OC)nc1N	-13.1
O=C(CCN1C(=O)/C(=C/c2ccc(Cl)cc2)SC1=S)NCCCn1ccnc1	-23.4
Cc1onc(-c2ccccc2)c1C(=O)Nc1sc2c(c1C(N)=O)CCC2	6.44
CCCCC(=O)NC(c1ccc(OC)c(OC)c1)c1c(O)ccc2ccccc12 (centres unmarked)	-13.7
CC1CCN(C(C)C(=O)Nc2ccc(S(=O)(=O)N3CCCC3)cc2)CC1 (centres unmarked)	-6.3
O=C(c1ccncc1)N1CCN(S(=O)(=O)c2cccc(F)c2)CC1	7.6
COCCn1c(SC2CCOC2=O)nc2ccccc2c1=O (centres unmarked)	-31
Cc1cc(C(N)=O)c2cc(Br)ccc2n1	1.34
CC(C)C(NC(=O)c1ccccc1Br)c1ccccc1 (centres unmarked)	11.2
CN(C)CCC(Oc1ccccc1OCc1ccccc1)c1ccccc1.O=C(O)C(=O)O (centres unmarked)	-68.6
CCc1ccc2c(CN(CC)Cc3nc4ccccc4c(=O)[nH]3)cc(=O)oc2c1	-71.6
CCOC(=O)c1ccc(Oc2coc3cc(O)ccc3c2=O)cc1	17.6
CC1CCN(c2ccc(C(=O)N3CCOCC3)cc2[N+](=O)[O-])CC1	-0.762
COc1ccc(CNC(=O)C/C(C)=N/NC(=O)COc2ccc(Br)cc2)cc1	-33.3
CC1=NN(C(=O)Cc2ccc(C)cc2)C(O)(c2cccnc2)C1 (centres unmarked)	10.1
O=C(/C=C/c1cn(-c2ccccc2)nc1-c1cccnc1)N1CCCCC1	-49.7
CCN(CC)S(=O)(=O)c1cccc(NC(=O)CCNC(=O)c2ccc([N+](=O)[O-])cc2)c1	-62.4
CCOc1ccc(NC(=O)CN(C)C(=O)/C=C/c2ccco2)cc1OCC	-61.2
Cc1ccc(C)c(OC(=O)C2CSC3(C)CCC(=O)N23)c1C (centres unmarked)	-7.46
O=C(c1cc2ccccc2o1)N(Cc1ccco1)Cc1cccs1	-35.4
COC(=O)CN1C(=O)COc2ccc(S(=O)(=O)N3CCCCCC3)cc21	-7.44
COC(=O)c1ccc(C(=O)OC)c(NC(=S)N2CCN(c3ccccc3F)CC2)c1	-52.9
CCOC(=O)N1CCC(NC(=O)CS(=O)(=O)Cc2nc(-c3cccc(Cl)c3)oc2C)CC1	-18.3

SMILES	hERG current change (%, negative = inhibition) at 10uM [%]
Nc1nonc1-n1nnc(C(=O)N/N=C/c2ccc(Br)cc2)c1CSC1=NCCS1	-3.36
CC(C)CCNC(=O)c1cc(-c2ccco2)nc2ccccc12	6.45
CCCCCCc1ccc(N2C[C@H](Cc3ccccc3)[C@@H](CC(=O)NCc3ccc(OC)cc3)C2=O)cc1	-4.42
CCOc1ccc2nc(/N=C/c3nc(-c4ccccc4)oc3O)sc2c1	4.73
Cc1cc(CNC(=O)c2ccc(C)c([N+](=O)[O-])c2)c2ccccc2n1	8.05
O=C(Nc1ccc(Br)cc1F)c1ccc2c(c1)OCCO2	12.3
CCCN(CCC)CCNC(=O)c1cc2c(-c3ccccc3F)nn(C)c2s1	-47.2
CCOc1ccc(C(=O)Nc2ccc3c(c2)OCCO3)cc1	-1.74
CCC(=O)N1CCN(c2c(Cl)cccc2[N+](=O)[O-])CC1	-13.5
CCN(CC)c1ccc(CN2CC=C(c3ccc(F)cc3)CC2)cc1	-78.4
Cc1cc(O)c(C=Nc2ccc(N3CCOCC3)cc2)c(C)c1Cl	18.5
Cc1ccc(C(=O)O)cc1NC(=S)NCCc1ccccc1	0.261
Cc1c(O)ccc2c(CN3CCN(CCO)CC3)cc(=O)oc12	3.5
COCCCNC(=O)CN(c1cc(Cl)ccc1OC)S(C)(=O)=O	17.4
Cc1nn(Cc2ccc(Cl)cc2Cl)c(C)c1NC(=O)C1C2CCC(O2)C1C(=O)O (centres unmarked)	-9.88
CCCCCCn1c(N)c(C(=O)NCCN2CCOCC2)c2nc3ccccc3nc21	-8.61
O=C1CN(C(=O)/C=C/c2ccc(Cl)cc2)c2ccccc2N1	-75.2
Cn1c(SCC2CCCO2)nnc1-c1ccc([N+](=O)[O-])cc1 (centres unmarked)	-63.8
COc1ccc(C(=O)N/C(=C/c2ccco2)C(=O)NCc2ccco2)cc1	-30.1
O=C(NCCCn1ccnc1)/C(=C\c1cccs1)NC(=O)c1ccco1	-45.1
Cn1c(SC/C=C/c2ccccc2)nnc1-c1ccco1	-27.1
Clc1ccc(-n2c(SC/C=C/c3ccccc3)nnc2-c2cccnc2)cc1	-50.3
O=C(C1CCCN(S(=O)(=O)c2ccc(Cl)cc2)C1)N1CCCC1 (centres unmarked)	-19
Fc1ccccc1NC(=S)N(CCN1CCCCCC1)Cc1cccs1	-53
C=CCN(c1ccccc1)S(=O)(=O)c1cccc(C(=O)NC2CCN(Cc3ccccc3)CC2)c1	-65.3
CCn1c(SCC(=O)N2CCCc3ccccc32)nc2c(c1=O)SC(C)C2 (centres unmarked)	-24.7
O=C(Cn1c(=O)c2cccn2c2ccc(F)cc21)NCCCN1CCN(c2ccccc2F)CC1	-50.5

SMILES	hERG current change (%, negative = inhibition) at 10uM [%]
CN1C[C@@H]2C[C@@H](c3cccn3-c3nccs3)N3CCC[C@@]23C1=O	-19.2
CCc1ccc2oc(=O)cc(CN3CCCCC3C)c2c1.Cl (centres unmarked)	-16.7
O=S(=O)(N1CCCCC1)N1CCN(c2cc(Cl)ccc2Cl)CC1	15.2
COc1ccc(OCCCC(=O)NCCc2ccccc2)cc1	-7.79
CC1(C)C2CCC(C2)C1(C)NC(=O)C[N+](C)(C)C.[Cl-] (centres unmarked)	12.6
Cc1ccc(S(=O)(=O)NCC(=O)N(CC(=O)NCC2CCCO2)Cc2ccc(Cl)cc2)cc1 (centres unmarked)	-11
CSc1ccc(/C=N/n2c(C3CCCCC3)n[nH]c2=S)cc1	21.9
CCn1c(=N)n(CC(O)COc2cccc(C)c2)c2ccccc21.Cl (centres unmarked)	-58.6
O=c1cc(CO)oc(C(Nc2ccccn2)c2ccccc2F)c1O (centres unmarked)	17.5
COCCn1c(=S)[nH]c2cc(C(=O)N(CCO)Cc3ccccc3)ccc2c1=O	4.32
CC1CN(S(=O)(=O)c2ccc(C(=O)N(CCCN(C)C)c3nc4c(Cl)cccc4s3)cc2)CC(C)O1.Cl (centres unmarked)	-36.7
O=C(Nc1nnc(-c2ccco2)s1)c1ccccc1	8.26
COC(=O)[C@H](CC(C)C)NC(=O)NCCCc1ccccc1	1.82
CC12CCC(=O)N1C(C(=O)OCC(=O)Nc1cccc(Br)c1)CS2 (centres unmarked)	6.89
Brc1nnc2n1-c1ccccc1Sc1ccccc1-2	-71.8
CC12CCC(=O)N1C(C(=O)Nc1cccc(S(=O)(=O)N3CCCCCC3)c1)CS2 (centres unmarked)	-69.8
CCn1c(SCC(N)=O)nc2sc3c(c2c1=O)CCCC3	1.24
COc1ccc(CNC2CCCCC2C)c(OC)c1 (centres unmarked)	-56.9
CCN1CCN(CCCCSc2ccccc2)CC1.O=C(O)C(=O)O	-28.3
CCOc1ccc(C(=O)Nc2c3c(nn2-c2ccccc2)CS(=O)(=O)C3)cc1	4.84
Oc1ccc(Br)cc1/C=N/n1c(COc2ccccc2)n[nH]c1=S	16.5
Cc1ccc(NC(=O)C2CCN(S(=O)(=O)c3ccc4c(c3)CCCC(=O)N4)CC2)c(Br)c1	-5.9
O=C(NC(=S)N1CCCCC1c1cccnc1)c1ccc(F)cc1 (centres unmarked)	5.06
Cc1cc(-c2ccccc2C(=O)O)on1	17.6
COc1ccc(N2CC(C(=O)N[C@@H](C)C(=O)NC3CCCC3)CC2=O)cc1 (some centres unmarked)	15.7
Cc1cccc(-n2ccnc2CN2CCN(C3CCCC3)C(CCO)C2)c1 (centres unmarked)	-59.1
